Laboratory results taken from PubChem BioAssay AID1159580 (chemical genetic matrix, 2015).
Screen size: about 5,500 compounds; about 2,000 (36%) were called active. Another 18% or so got no clear call; they are omitted. Rule as the data show it: active = normalized growth mostly below about 0.91 (no sharp cut-off); inconclusive = no clear call, values can overlap the other calls; inactive = mostly above about 0.92. Some of the results follow.

Test: chemical genetic growth profiling, strain panel (AID 1159580);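 also: tested at 20 µM; growth read once vehicle control cultures reached saturation at 30 °C; 1 = growth at the plate median or of vehicle wells; lower values mean less growth of the strain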
Settings: S. cerevisiae deletion strains, growth OD

Measured: normalized growth

C=CCC1C(=O)N(S(=O)(=O)c2ccc(Cl)cc2)N=C1CCC (stereo unspecified)
inactive: locus YAR019C, strain CDC15, active compounds read low 0.992 | locus YBL105C, strain PKC1, active compounds read low 0.994 | locus YBR135W, strain CKS1, active compounds read low 0.998 | locus YBR136W, strain MEC1, active compounds read low 0.987 | locus YBR160W, strain CDC28, active compounds read low 0.997 | locus YDL017W, strain CDC7, active compounds read low 0.996 | locus YDL028C, strain MPS1, active compounds read low 0.995 | locus YDL101C, strain DUN1, active compounds read low 0.991 | locus YDL108W, strain KIN28, active compounds read low 0.989 | locus YDL132W, strain cdc53, active compounds read low 0.994 | locus YDL214C, strain PRR2, active compounds read low 0.951 | locus YDR052C, strain DBF4, active compounds read low 0.999 | locus YDR054C, strain cdc34, active compounds read low 0.996 | locus YDR226W, strain ADK1, active compounds read low 0.996 | locus YDR477W, strain SNF1, active compounds read low 0.981 | locus YER123W, strain YCK3, active compounds read low 0.961 | locus YER133W, strain GLC7, active compounds read low 0.986 | locus YFL009W, strain cdc4, active compounds read low 0.993 | locus YFL029C, strain CAK1, active compounds read low 0.984 | locus YFR003C, strain YPI1, active compounds read low 0.996 | locus YFR019W, strain FAB1, active compounds read low 0.977 | locus YFR028C, strain CDC14, active compounds read low 0.991 | locus YGR040W, strain KSS1, active compounds read low 0.97 | locus YGR052W, strain FMP48, active compounds read low 1.06 | locus YGR092W, strain DBF2, active compounds read low 0.997 | locus YHR030C, strain SLT2, active compounds read low 1.05 | locus YHR079C, strain IRE1, active compounds read low 0.97 | locus YHR082C, strain KSP1, active compounds read low 1.01 | locus YHR205W, strain SCH9, active compounds read low 0.972 | locus YIL147C, strain SLN1, active compounds read low 0.992 | locus YJL095W, strain BCK1, active compounds read low 0.993 | locus YJL128C, strain PBS2, active compounds read low 0.943 | locus YJL157C, strain FAR1, active compounds read low 0.983 | locus YJR016C, strain ILV3, active compounds read low 0.994 | locus YJR066W, strain TOR1 (second series), active compounds read low 0.978 | locus YJR066W, strain TOR1, active compounds read low 0.986 | locus YKL048C, strain ELM1, active compounds read low 0.962 | locus YKL067W, strain YNK1, active compounds read low 0.964 | locus YKL101W, strain HSL1, active compounds read low 0.942 | locus YKL193C, strain SDS22, active compounds read low 0.995 | locus YKL203C, strain TOR2, active compounds read low 1.04 | locus YLR113W, strain HOG1, active compounds read low 0.887 | locus YLR133W, strain CKI1, active compounds read low 0.965 | locus YLR403W, strain SFP1, active compounds read low 1 | locus YML070W, strain DAK1, active compounds read low 0.963 | locus YMR001C, strain CDC5, active compounds read low 0.991 | locus YMR205C, strain PFK2 (second series), active compounds read low 0.966 | locus YMR277W, strain FCP1, active compounds read low 0.999 | locus YNL006W, strain LST8, active compounds read low 0.999 | locus YNL020C, strain ARK1, active compounds read low 0.962 | locus YNL161W, strain CBK1, active compounds read low 0.994 | locus YNL183C, strain NPR1, active compounds read low 0.98 | locus YNL207W, strain RIO2, active compounds read low 0.995 | locus YNL222W, strain SSU72, active compounds read low 0.994 | locus YNL307C, strain MCK1 (second series), active compounds read low 0.989 | locus YOL078W, strain AVO1, active compounds read low 0.995 | locus YOL136C, strain PFK27, active compounds read low 0.968 | locus YOR061W, strain CKA2, active compounds read low 0.97 | locus YOR119C, strain RIO1, active compounds read low 1.01 | locus YOR231W, strain MKK1, active compounds read low 0.968 | locus YOR329C, strain SCD5, active compounds read low 0.996 | locus YPL031C, strain PHO85, active compounds read low 0.953 | locus YPL153C, strain RAD53, active compounds read low 0.977 | locus YPL204W, strain HRR25, active compounds read low 0.998 | locus YPL209C, strain IPL1, active compounds read low 0.994 | locus YPL256C, strain CLN2, active compounds read low 0.916 | locus YPR025C, strain CCL1, active compounds read low 0.994 | locus YPR106W, strain ISR1, active compounds read low 0.988 | locus YPR111W, strain DBF20, active compounds read low 0.978 | strain NNK1, active compounds read low 0.982 | strain TSCII, active compounds read low 0.989
